Compounds with a hit are over-represented: about 2.8% of the library has one in this group of screens.
HIF-2a inh: blocks HIF-2a reporter activity; 786-0 RCC cells HIF-2a reporter, luciferase luminescence, overnight; inhibition, % at 18.8 µM; 360,000 tested, 0.72% active; AID 624352;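 active = inhibition of the luminescence signal of 40% or more relative to plate controls, in a single-dose primary screen at 18.75 µM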
Peg3 promoter: reduces Peg3 promoter-driven luciferase expression in HeLa. HeLa PEG-Prom luciferase reporter, luminescence, overnight. 360,000 tested, 1.7% active. inhibition, % at 20 µM;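 active = inhibition of at least 50% at 20 µM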
TRPM1 prom inh: MITF TRPM1 promoter inhibition in SK-MEL-5 cells; AID 488899; SK-MEL-5 TRPM1 promoter luciferase, 24 h; 330,000 tested, 0.83% active; inhibition, % at 12.5 µM;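 active = mean inhibition across replicates of 60% or more, whatever share of single replicates reaches that level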
Shn3 inh set2: Schnurri-3 reporter inhibition in Clone20 osteoblasts; Clone20 osteoblast Shn3 3'UTR firefly luciferase, 24 h; inhibition, % at 12.5 µM; 360,000 tested, 0.52% active; AID 588674;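 active = mean inhibition of at least 75% with every replicate also reaching 75%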;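 note: 0% = median of neutral control wells and 100% = pilot-screen positive control compound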
PAX8 reporter: lowers PAX8-driven luciferase in RMG-I cells; RMG-I TPO-luciferase reporter, SteadyGlo, 24 h; inhibition, % at 12.6 µM; 360,000 tested, 1.2% active;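 active = mean replicate inhibition at least 60% with every replicate also reaching 60%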;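 note: luciferase light reporting Pax8 driven TPO promoter activity; plate controls were median of neutral control wells for no effect and mitoxantrone controls for full effect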
EBV LMP1 NFkB: Epstein-Barr LMP1 NF-kappaB reporter inhibition | LMP1-induced NF-kappaB luciferase reporter cells, luminescence | inhibition, % at 12.5 µM | 350,000 tested, 0.69% active; in the data active = inhibition above about 41%;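 note: 0% = neutral control wells and 100% = reference inhibitor control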
An asterisk follows results filed as active; . = not tested or not shown.

SMILES	HIF-2a inh	Peg3 promoter	TRPM1 prom inh	Shn3 inh set2	PAX8 reporter	EBV LMP1 NFkB
CCCN(CCC)c1ncnc2nc[nH]c12	28	6	.	7	-28	48*
Cc1cccc(C)c1-c1ccc(CN2C(CC(C)C)C(=O)N(Cc3cn(CC4CCCCC4)nn3)CCS2(=O)=O)cc1 (centres undefined)	-6	35	13	9	70*	1
CCN(CC)C(=O)[C@H]1C[C@H](CC(=O)NCC23CC4CC(CC(C4)C2)C3)C(=O)N2CCc3c([nH]c4ccc(Cl)cc34)[C@]12C	-7	59*	12	22	41	-6
COC(=O)C1=C(C)N(Cc2cccc(C(F)(F)F)c2)C(=NCc2ccc(OC)cc2)NC1c1cccc(C(F)(F)F)c1 (centres undefined)	.	.	.	.	77*	.
Cc1ccc(S(=O)(=O)N(C)C[C@H]2Oc3cc(C4=CCCC4)ccc3S(=O)(=O)N([C@H](C)CO)C[C@H]2C)cc1	.	.	.	.	41	.
COc1ccccc1NC(=O)Nc1nc(C(N)C2CCCCC2)cs1 (centres undefined)	3	82*	.	-1	-1	.
CNc1ncnc(Sc2nc(N)nc3nc[nH]c23)c1[N+](=O)[O-]	9	48	71*	-3	95*	0
CCOC(=O)c1c[nH]c(=S)n(-c2ccccc2)c1=O	0	8	-1	-3	-12	-3
Nc1cccc2c1C(=O)N(C(=O)/C=C/c1cccc(Br)c1)C2=O	12	54*	27	-4	1	-11
COc1ccc(NC(=O)N(C)C[C@H]2Oc3ccc(NC(=O)Nc4ccc(C(F)(F)F)cc4)cc3CC(=O)N([C@H](C)CO)C[C@@H]2C)cc1	.	.	.	.	9	.
Cc1c(CC(=O)NCCCCCC(=O)O)c(=O)oc2cc3c(cc12)CCC(C)(C)O3	12	9	-4	-6	4	4
O=C(C[C@@H]1C=C[C@@H](NC(=O)CC2CC2)[C@H](CO)O1)NCc1ccc(Cl)cc1	.	.	.	.	-11	.
CO[C@@H]1CN(C)C(=O)c2ccc(NC(=O)C3CCCC3)cc2OC[C@H](C)N(C(C)=O)C[C@H]1C	.	.	.	.	0	.
O=C(/C=C/c1ccc(OCc2ccccc2)c(OCc2ccccc2)c1)c1cccnc1	26	37	24	89*	5	-10
Nc1nc(Nc2ccc(Cl)cc2)nc2ccccc12	-76	-48	4	20	.	1
CCn1c2ccccc2c2cc(/C=C(/C#N)C(N)=S)ccc21	12	45	-1	-10	10	85*
CCCNC(=O)N1CCN(S(=O)(=O)c2ccc(C)cc2)CC1	8	-3	5	0	.	-17
C[C@H](NCc1c[nH]c2ccccc12)c1ccccc1	9	-2	18	5	24	81*
CCN1C(=O)CCN(C2CCCC2)c2nc(Nc3ccc(C(=O)NC4CCN(C)CC4)cc3OC)ncc21	-35	66*	76*	-10	-106	-2
CCCC#Cc1ccc([C@H]2[C@@H](C#N)N(C(=O)CN3CCOCC3)[C@@H]2CO)cc1	.	.	.	.	-10	.
COCCNC(=O)C[C@@H]1C[C@H]2c3cc(NC(=O)Nc4ccccc4)ccc3O[C@H]2[C@@H](CO)O1	.	.	.	.	-3	.
COc1ccc(O)c(/C=N/NC(=S)Nc2cccc(S(=O)(=O)N(C)C)c2)c1	-73	18	25	90*	.	9
COc1cccc(C(NC(C)=O)c2ccc3cccnc3c2O)c1 (centres undefined)	16	47	84*	83	69*	50*
CCCNC(=O)Nc1ccc2c(c1)OC[C@@H](C)N(C)C[C@H](C)[C@H](OC)CN(C)C2=O	.	.	.	.	3	.
CO[C@H]1CN(C)C(=O)c2cc(NS(C)(=O)=O)ccc2OC[C@@H](C)N(C(=O)C2CCCCC2)C[C@@H]1C	.	.	.	.	-10	.
SMILES	HIF-2a inh	Peg3 promoter	TRPM1 prom inh	Shn3 inh set2	PAX8 reporter	EBV LMP1 NFkB
Cc1nn(C)cc1NC(=O)C[C@@H]1CC[C@@H]2[C@H](COc3ccc(NC(=O)Nc4cccc(Cl)c4)cc3C(=O)N2C)O1	.	.	.	.	4	.
CS(=O)(=O)Nc1ccc2c(c1)[C@@H]1C[C@H](CC(=O)NC3CCCCC3)O[C@@H](CO)[C@@H]1O2	.	.	.	.	-1	.
C[C@@H]1CN([C@H](C)CO)C(=O)Cc2cc(NS(=O)(=O)c3cccs3)ccc2O[C@H]1CN(C)C(=O)Nc1ccc(F)cc1	.	.	.	.	3	.
CCOc1ccc(S(=O)(=O)N2CCCC(C(=O)NCc3ccco3)C2)cc1 (centres undefined)	1	0	10	2	9	-2
COc1ccc2c(COC(=O)CNC(=O)C34CC5CC(CC(C5)C3)C4)cc(=O)oc2c1	6	-6	-8	-7	122*	0
C=CCn1c(-c2ccc(OC)cc2)csc1=Nc1c(C)n(C)n(-c2ccccc2)c1=O	15	15	23	23	.	42*
COc1ccc(NC(=O)Nc2ccc3c(c2)C(=O)N([C@@H](C)CO)C[C@@H](C)[C@H](CN(C)CC2CCCCC2)O3)cc1	.	.	.	.	-24	.
CCN1CCN(CCCNC(=O)c2ccc3c(c2)NC(=O)c2ccccc2S3)CC1	16	1	.	-11	-2	-2
COc1ccc(CN(C)C[C@@H]2OCCCC[C@H](C)Oc3ccc(NC(=O)Nc4ccc(F)cc4)cc3C(=O)N([C@H](C)CO)C[C@H]2C)cc1	-19	74*	.	4	24	6
Fc1ccc(COc2ccccc2CNCc2ccncc2)cc1	7	9	5	-19	12	2
C[C@@H]1CN([C@H](C)CO)S(=O)(=O)c2ccc(C#Cc3cccc(F)c3)cc2O[C@@H]1CN(C)C(=O)NC1CCCCC1	.	.	.	.	83*	.
CN(C)c1ccc(NC(=S)NCC2CCCO2)cc1 (centres undefined)	-81	-68	-21	-21	65*	-2
Cc1noc(C)c1S(=O)(=O)Nc1ccc2c(c1)C(=O)N([C@@H](C)CO)C[C@@H](C)[C@H](CN(C)Cc1ccccc1)OCCCC[C@@H](C)O2	.	.	.	.	5	.
C[C@@H]1CCCCO[C@@H](CN(C)C(=O)Nc2ccccc2)[C@H](C)CN([C@@H](C)CO)C(=O)c2cc(NS(=O)(=O)c3ccc(F)cc3)ccc2O1	.	.	.	.	-3	.
Cc1nnc(N2CCCC(C(=O)NCc3ccccc3F)C2)c2nn(-c3ccccc3)c(C)c12 (centres undefined)	17	15	32	16	36	10
C[C@H]1CCCCO[C@H](CN(C)Cc2ccc3c(c2)OCO3)[C@@H](C)CN([C@@H](C)CO)C(=O)c2cc(NC(=O)Nc3ccc(C(F)(F)F)cc3)ccc2O1	.	.	.	.	67*	.
O=C(Nc1cc(S(=O)(=O)Nc2ccc(Cl)cc2)ccc1O)c1ccc(S(=O)(=O)N2CCCCCC2)cc1	16	30	4	3	8	-10
OC[C@H]1O[C@@H](n2cnc3c(NCc4ccco4)ncnc32)[C@H](O)[C@@H]1O	-126	40	66*	85	100*	13
COc1cc(OC)c2c(-c3ccccc3)cc(=O)oc2c1C(CCN1CCN(c2ccccc2)CC1)c1ccc(N(C)C)cc1 (centres undefined)	2	12	-1	12	0	1
Cc1[nH]n(-c2ccc(Cl)cc2)c(=O)c1C=NC12CN3CN(CN(C3)C1)C2	14	5	3	-37	81*	2

Screens as filed in PubChem BioAssay.
